# Measured values taken from PubChem BioAssay AID434998 (Southern Research Specialized Biocontainment Screening …, 2010).
# The source made the active and inactive calls. The rule behind the calls is not given here.
# Experiment: S. Typhi GFP reporter counter-screen inhibition, SAR follow-up, counter-screen for PhoP regulon inhibitor project, purified and synthesized compounds, round 3 (AID 434998)
# Conditions: S. typhi GFP reporter fluorescence, high Mg2+ counter-screen, 4 h; series mostly up to 150 µM
row,SMILES,outcome
1,N#Cc1ccccc1NC(=S)NCc1ccc(Cl)cc1,inactive
2,O=C(Nc1ccc(I)cc1)N1CCCN(Cc2ccccc2F)C1,inactive
3,O=C(Nc1cccc(I)c1)N1CCCN(Cc2ccccc2F)C1,inactive
4,N#Cc1ccc(NC(=S)NCc2ccc(Cl)cc2)cc1,inactive
5,Cc1ccccc1CNC(=S)Nc1ccncc1,inactive
6,O=C1C2=C(Nc3ccccc3SC2c2cccc(I)c2)c2ccccc21 (centres undefined),inactive
7,COc1ccccc1CNC(=S)Nc1ccncc1,inactive
8,O=C(Nc1cccc(F)c1)N1CCCN(Cc2ccccc2F)C1,inactive
9,Cc1ccc(NC(=O)N2CCCN(Cc3ccccc3F)C2)cc1,inactive
10,S=C(NCCc1ccc(Cl)cc1)Nc1ccncc1,inactive
11,Cc1cccc(NC(=O)N2CCCN(Cc3ccccc3F)C2)c1,inactive
12,O=C(Nc1ccc(Cl)cc1)N1CCCN(Cc2ccccc2Br)C1,inactive
13,O=C(Nc1ccc(Cl)cc1)N1CCCN(Cc2ccc(Br)cc2)C1,inactive
14,O=C(Nc1cccc(C(F)(F)F)c1)N1CCCN(Cc2ccccc2F)C1,inactive
